# Source: PubChem BioAssay (Tox21)
# “And” between values parts separate entries of the source, which are not always exact repeats. Identical values can stand only once. Inconclusive results are not listed. Some structures have more than one record in an assay (separate samples or runs), and their calls can disagree. The source made the active and inactive calls. Calls come from the whole dose curve; as a rule, active = well fitted curve in the direction sought with a large enough effect in the repeat runs; inconclusive = weak or mixed curves; inactive = no such curve, though single readings can be large; an effect the other way counts as inactive or inconclusive.
# Test: qHTS assay for identifying genotoxic compounds that show differential cytotoxicity against isogenic chicken DT40 cell lines with known DNA damage response pathways - Rev3 mutant cell line (AID 743014); note: nearly all actives have a fitted effect of over 55% in size
# Conditions: chicken DT40 Rev3-/- viability, CellTiter-Glo, 40 h; series mostly up to 68.4 µM; activity, negative = cytotoxicity: at the top concentration
# % is set by controls: 0 for no effect and ±100 for the full control effect; potency is the fitted concentration of half-maximal effect.
SMILES,Potency,"activity, negative = cytotoxicity"
COc1cc(C(C)C)c2c(c1)S(=O)(=O)N(COc1cc(=O)n3cccc(OCCN4CCCCC4)c3n1)C2=O,16.4 µM (active),
CCCCOC(=O)C(C)CC (configuration not stated),13.7 µM (active),
CC(C)c1cccc(C(C)C)c1N1C(=O)c2ccc(O)cc2C1=O,7.7 µM (active),
CCCN(CCc1cccs1)[C@H]1CCc2c(O)cccc2C1,26.6 µM (active),
CCCSS/C(CCO)=C(\C)N(C=O)Cc1cnc(C)nc1N,8.41 µM (active),
S=P(N1CC1)(N1CC1)N1CC1,944 nM (active) and 319 nM (active),
Clc1ccc(C(c2ccccc2Cl)C(Cl)Cl)cc1 (configuration not stated),29.8 µM (active) and 48.6 µM (active),
CCC(C)(C)c1cc(O)c(C(C)(C)CC)cc1O,21.7 µM (active),
CCCCCCCCCCCCCCNCCO,21.1 µM (active),
CCCCCCCCCC(=O)N(C)C,,-9.54% [at 95 µM] (inactive)
CCc1cccc(C)c1,,-2.89% [at 95 µM] (inactive)
C[C@@H]1CC[C@H]2C(C)(C)[C@H]3C[C@@]12CC[C@@]3(C)O,,-0.148% (inactive)
Cc1cn[nH]c1,,1.19% (inactive)
CC=O,0.057 µM (active),
Cn1cnc2ncnc(N)c21,,2.6% (inactive)
Clc1ccc(C(Cn2ccnc2)OCc2c(Cl)cccc2Cl)c(Cl)c1 (configuration not stated),12.7 µM (active),
Clc1ccccc1CN1CCc2sccc2C1,21.1 µM (active),
CSc1ccc2c(c1)N(CCC1CCCCN1C)c1ccccc1S2 (configuration not stated),6.68 µM (active) and 17.2 µM (active),
CCN=C1C=CC(=C(c2ccc(N(CC)CC)cc2)c2ccc(N(CC)CC)cc2)c2ccccc21,0.0305 µM (active),

# Test: qHTS assay for identifying genotoxic compounds that show differential cytotoxicity against isogenic chicken DT40 cell lines with known DNA damage response pathways - Rad54/Ku70 mutant cell line (AID 743015); note: nearly all actives have a fitted effect of over 60% in size
# Conditions: DT40 Rad54/Ku70 mutant viability, CellTiter-Glo, 40 h; series mostly up to 66.8 µM; activity change, negative = cytotoxicity: at the top concentration
SMILES,Potency,"activity change, negative = cytotoxicity"
CCCCCCCCCCCCN(CCO)CCO,0.609 µM (active),
CCCCNc1c(C(=O)OCC)c(C)nc2c1cnn2CC,26.6 µM (active),
CCCCCCCCCCCCCCCC,,11.3% (inactive)
Oc1ccc(-c2ccccc2)c(Cl)c1,30.6 µM (active),
S=C(SSSSSSC(=S)N1CCCCC1)N1CCCCC1,0.674 µM (active),
COc1cccc(CCc2ccccc2OCC(CN(C)C)OC(=O)CCC(=O)O)c1 (configuration not stated),11.9 µM (active),
Cc1cc2c(C(C)C)c(O)c(O)c(C=O)c2c(O)c1-c1c(C)cc2c(C(C)C)c(O)c(O)c(C=O)c2c1O,11.9 µM (active),
ClC/C=C\CCl,,-0.471% [at 95.1 µM] (inactive)
O=S(=O)(O)CCCN1CCOCC1,,17.3% (inactive)
CC(=O)Nc1ccc(O)cc1,inactive,
CO[C@H]1C=CO[C@@]2(C)Oc3c(C)c(O)c4c(O)c(cc(O)c4c3C2=O)NC(=O)/C(C)=C\C=C/[C@H](C)[C@H](O)[C@@H](C)[C@@H](O)[C@@H](C)[C@H](OC(C)=O)[C@@H]1C,inactive and 12.3 µM (active),
CNC(=S)NN,7.7 µM (active),
CNC(=O)c1cc(Oc2ccc(NC(=O)Nc3ccc(Cl)c(C(F)(F)F)c3)cc2)ccn1,5.31 µM (active),
Cc1cccc(Br)c1,,2.17% [at 95.1 µM] (inactive)
CC1=C(/C=C/C(C)=C/C=C/C(C)=C/C(=O)Nc2ccc(O)cc2)C(C)(C)CCC1,9.44 µM (active) and 9.94 µM (active),
CC(C)=C1CC[C@@H](C)CC1=O,,-2.5% (inactive)
O=C1c2c(O)ccc([N+](=O)[O-])c2C(=O)c2c([N+](=O)[O-])ccc(O)c21,5.4 µM (active),

SMILES,Potency,"activity change, negative = cytotoxicity"
COc1cc(C(C)C)c2c(c1)S(=O)(=O)N(COc1cc(=O)n3cccc(OCCN4CCCCC4)c3n1)C2=O,13 µM (active),
CCCCOC(=O)C(C)CC (configuration not stated),13.7 µM (active),
CC(C)c1cccc(C(C)C)c1N1C(=O)c2ccc(O)cc2C1=O,8.63 µM (active),
CCCN(CCc1cccs1)[C@H]1CCc2c(O)cccc2C1,23.7 µM (active),
CCCSS/C(CCO)=C(\C)N(C=O)Cc1cnc(C)nc1N,13.3 µM (active),
S=P(N1CC1)(N1CC1)N1CC1,26.6 µM (active) and 11.4 µM (active),
Clc1ccc(C(c2ccccc2Cl)C(Cl)Cl)cc1 (configuration not stated),26.6 µM (active) and 43.3 µM (active),
CCC(C)(C)c1cc(O)c(C(C)(C)CC)cc1O,17.2 µM (active),
CCCCCCCCCCCCCCNCCO,11.9 µM (active),
CCCCCCCCCC(=O)N(C)C,,-0.629% [at 95.1 µM] (inactive)
CCc1cccc(C)c1,,1.45% [at 95.1 µM] (inactive)
C[C@@H]1CC[C@H]2C(C)(C)[C@H]3C[C@@]12CC[C@@]3(C)O,,5.04% (inactive)
Cc1cn[nH]c1,,0.969% (inactive)
CC=O,0.0717 µM (active),
Cn1cnc2ncnc(N)c21,,1.07% (inactive)
Clc1ccc(C(Cn2ccnc2)OCc2c(Cl)cccc2Cl)c(Cl)c1 (configuration not stated),11.4 µM (active),
